Inconclusive results are not listed. Calls of active or inactive are those of the source. How the source made its calls, unless noted: active means hit-call score of the fitted dose curve at least 0.9, where 1 is the maximum; inactive means score below 0.9.
What was measured:
[1] = ATG_CRE_CIS: Attagene CIS-FACTORIAL HepG2 Assay for human cAMP Responsive Element (CRE) binding protein 3 (AID 2282926); details: HepG2 CRE cis-reporter, Attagene multiplexed mRNA; actives raise or lower the signal
Method in brief: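 Endogenous CRE-binding activity in HepG2 is reported through a cis-regulated transfected reporter. Following a day of exposure, mRNA levels are determined by reverse transcription PCR and fluorescent fragment analysis; fits run in both directions versus DMSO.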

[2] = ATG_M_19_CIS: Attagene CIS-FACTORIAL HepG2 Assay for M19 Transcription Factor (Internal Marker) (AID 2282939); details: HepG2 Attagene CIS-FACTORIAL M19 internal marker reporter; actives raise or lower the signal
Method in brief: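 Readout: fluorescent reporter-transcript fragments by capillary electrophoresis after RT-PCR. Human HepG2 liver cells carried transfected MRTU constructs reporting endogenous transcription-factor activity; exposure 24 h. Gain or loss of signal fitted relative to DMSO.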

[3] = target: Hypoxia-inducible factor 1-alpha (Homo sapiens) (UniProt Q16665); experiment: ATG_HIF1a_CIS: Attagene CIS-FACTORIAL HepG2 Assay for human Hypoxia Inducible Factor 1 (HIF1A) (AID 2282951); details: HepG2 Attagene cis-factorial HIF1a reporter transcription; actives raise or lower the signal
Method in brief: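 Endogenous-TF cis reporter readout, human HepG2 cells, 24 h incubation; mRNA detected via RT-PCR and capillary electrophoresis fluorescence; DMSO-normalised bidirectional fitting.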

[4] = target: Heat shock factor protein 1 (Homo sapiens) (UniProt Q00613); experiment: ATG_HSE_CIS: Attagene CIS-FACTORIAL HepG2 Assay for human Heat Shock Transcription Factor 1 (HSE) (AID 2282953); details: HepG2 HSE cis-reporter, Attagene RNA transcription; actives raise or lower the signal
Method in brief: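 Read-out: fluorescence of reporter-specific RT-PCR fragments separated by capillary electrophoresis. HepG2 carrying transfected cis-element reporter units; 24 h dosing; activity fitted in both directions relative to DMSO baseline.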

[5] = target: Paired box protein Pax-6 (Homo sapiens) (UniProt P26367); experiment: ATG_Pax6_CIS: Attagene CIS-FACTORIAL HepG2 Assay for human Paired Box 6 (PAX6) (AID 2282956); details: HepG2 CIS-FACTORIAL PAX6 reporter transcription, RNA readout; actives raise or lower the signal
Method in brief: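 HepG2 cells transiently transfected with multiplexed cis-promoter reporter units (endogenous TF activity) were dosed for 24 h. Reporter mRNA was quantified by RT-PCR, 6-FAM labeling, HpaI digestion and capillary electrophoresis; bidirectional fitting versus DMSO baseline.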

[6] = ATG_TAL_CIS: Attagene CIS-FACTORIAL HepG2 Assay for human TAL Basal Promoter (AID 2282966); details: HepG2 Attagene cis-factorial TAL promoter reporter; actives raise or lower the signal;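 further: background control endpoint measuring basal TAL promoter reporter mRNA not a specific factor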
Method in brief: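 In this cell-based multiplex, HepG2 liver cells bearing cis-promoter reporter constructs are dosed for 24 hours. Total RNA is reverse-transcribed and amplified, labelled fragments are sized by capillary electrophoresis, and signal changes are fitted bidirectionally versus DMSO.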

[7] = ATG_TGFb_CIS: Attagene CIS-FACTORIAL HepG2 Assay for human Transforming Growth Factor (TGF) (AID 2282967); details: HepG2 Attagene CIS TGFb reporter, mRNA transcription; actives raise or lower the signal
Method in brief: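 Readout: fluorescently labeled reporter cDNA fragments resolved by capillary electrophoresis after RT-PCR. Transfected HepG2 cells dosed for 24 h; endogenous TF activity at TGFB1-linked cis element; gain or loss fitted relative to DMSO.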

[8] = ATG_VDRE_CIS: Attagene CIS-FACTORIAL HepG2 Assay for human Vitamin D Receptor Element (VDRE) (AID 2282968); details: HepG2 VDRE cis-reporter transcription, actives raise or lower the signal
Method in brief: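 Transiently transfected HepG2 cells carrying cis-regulated reporter transcription units were exposed for 24 h. Reporter mRNA was measured by RT-PCR with fluorescent labelling and capillary electrophoresis, and fitted in both directions against DMSO.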

[9] = ATG_M_32_TRANS: Attagene TRANS-FACTORIAL HepG2 Assay for M32 Transcription Factor (Internal Marker) (AID 2282984; active means hit-call score of the fitted dose curve at least 0.9, where 1 is the maximum;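 further: transcript level of a background control reporter unit measured by RT-PCR and capillary electrophoresis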); details: HepG2 Attagene TRANS M32 internal marker reporter
Method in brief: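 HepG2 cells transiently transfected with GAL4-UAS reporter units, dosed for 24 hours. Reporter mRNA quantified by RT-PCR, 6-FAM labelling, HpaI digestion and capillary electrophoresis; internal-marker signal fitted upward relative to DMSO.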

[10] = target: Transcriptional activator Myb (Homo sapiens) (UniProt P10242); experiment: ATG_Myb_CIS: Attagene CIS-FACTORIAL HepG2 Assay for human Myeloblastosis (Myb) Proto-Oncogene Transcription Factor (AID 2282986); details: HepG2 Attagene CIS-FACTORIAL Myb reporter transcription; actives raise or lower the signal
Method in brief: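 Multiplexed cis-reporter system in HepG2: transient transfection, 24 h treatment, mRNA readout by RT-PCR and capillary electrophoresis. Both increases and decreases are scored versus DMSO negative control.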

[11] = target: Nuclear respiratory factor 1 (Homo sapiens) (UniProt Q16656); experiment: ATG_NRF1_CIS: Attagene CIS-FACTORIAL HepG2 Assay for human Nuclear Respiratory Factor 1 (NRF1) Orphan Gene (AID 2282987); details: HepG2 NRF1 cis-element reporter, Attagene multiplex; actives raise or lower the signal
Method in brief: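 Endogenous factor activity was captured via cis-element-driven reporter transcripts in HepG2 cells. Following 24 h chemical treatment, transcripts were quantified by RT-PCR and capillary electrophoresis.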

[12] = ATG_NFI_CIS: Attagene CIS-FACTORIAL HepG2 Assay for human Nuclear Factor I (NFI) (AID 2282989); details: HepG2 cis-regulatory reporter, NFI response element transcription; actives raise or lower the signal
Method in brief: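 Read-out: reporter mRNA via RT-PCR plus capillary electrophoresis with fluorescence detection. Transiently transfected HepG2 (endogenous TF activity on cis promoters), 24 h compound exposure; gain or loss of signal fitted against DMSO.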

[13] = ATG_NF_kB_CIS: Attagene CIS-FACTORIAL HepG2 Assay for human Nuclear Factor Kappa B (NF-kB) (AID 2282991); details: HepG2 Attagene cis-factorial NF-kB reporter mRNA; actives raise or lower the signal
Method in brief: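 After 24 h compound incubation, transfected HepG2 cells yield total RNA; reporter cDNA is PCR-amplified, end-labelled with 6-FAM, HpaI-digested and analysed on a genetic analyser. Endogenous factor activity, DMSO-referenced bidirectional fit.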

[14] = ATG_NRF2_ARE_CIS: Attagene CIS-FACTORIAL HepG2 Assay for human Nuclear Factor Erythroid 2 Related Factor 2 (NFR2) response to Antioxidant Response Elements (ARE) (AID 2282992); details: HepG2 Attagene ARE/NRF2 reporter, transcription factor activity; actives raise or lower the signal;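 on AC50: reporter mRNA level measured by RT-PCR and capillary electrophoresis fluorescence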
Method in brief: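 HepG2 cells transiently transfected with multiplexed cis-regulated reporter transcription units measure endogenous transcription factor activity. Reporter mRNA at 24 h is quantified by RT-PCR, fluorescent labelling and capillary electrophoresis, with bidirectional fitting relative to DMSO.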

[15] = ATG_Oct_MLP_CIS: Attagene CIS-FACTORIAL HepG2 Assay for human Octamer-Binding Transcription Factor (Oct) (AID 2282993); details: HepG2 Attagene cis-factorial Oct reporter, mRNA; actives raise or lower the signal
Method in brief: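 Read-out: reporter mRNA via RT-PCR plus capillary electrophoresis of 6-FAM-labelled fragments. Transiently transfected HepG2, 24 h exposure, endogenous TF activity on cis elements. Gain or loss of signal fitted relative to DMSO.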

[16] = target: Cellular tumor antigen p53 (Homo sapiens) (UniProt P04637); experiment: ATG_p53_CIS: Attagene CIS-FACTORIAL HepG2 Assay for human p53 Transcription Factor (AID 2282994); details: HepG2 p53 cis-element reporter, Attagene mRNA; actives raise or lower the signal
Method in brief: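 HepG2 cells transiently transfected with multiplexed cis-regulated reporter transcription units read endogenous TF activity. After 24 h compound exposure, reporter mRNA was quantified by RT-PCR, fluorescent labelling, HpaI digestion and capillary electrophoresis; bidirectional fits versus DMSO baseline.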

[17] = target: Peroxisome proliferator-activated receptor gamma (Homo sapiens) (UniProt P37231); experiment: ATG_PPARg_TRANS: Attagene TRANS-FACTORIAL HepG2 Assay for human Peroxisome Proliferator-activated Receptor-gamma (PPARg) (AID 2283007; active means hit-call score of the fitted dose curve at least 0.9, where 1 is the maximum)
Method in brief: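 Liver-derived HepG2 cells expressing an exogenous NR-Gal4 chimera alongside GAL4-UAS reporter genes; 24 h exposure. Fluorescence of reporter RT-PCR products, separated by capillary electrophoresis, gives mRNA induction relative to DMSO.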

[18] = target: Transcription factor E2F1 (Homo sapiens) (UniProt Q01094); experiment: ATG_E2F_CIS: Attagene CIS-FACTORIAL HepG2 Assay for human E2F Transcription Factor 1 (AID 2282935); details: HepG2 Attagene cis-reporter, E2F reporter RNA transcripts; actives raise or lower the signal
Method in brief: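 Endogenous E2F1 activity read through cis-promoter reporter units transfected into HepG2. After 24 h compound treatment, reporter mRNA measured by RT-PCR, HpaI digestion and capillary electrophoresis. Bidirectional fit versus DMSO.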

[19] = ATG_RORE_CIS: Attagene CIS-FACTORIAL HepG2 Assay for human RAR-related Orphan Receptor Element (RORE) (AID 2282959); details: HepG2 Attagene cis-factorial RORE reporter, mRNA; actives raise or lower the signal
Method in brief: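 Measured here: transcript induction of a cis-regulated reporter in HepG2 cells transiently transfected via FuGene 6. After 24 h, RNA was processed by RT-PCR and fluorescent capillary electrophoresis; DMSO defined baseline activity.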

[20] = ATG_TA_CIS: Attagene CIS-FACTORIAL HepG2 Assay for human TA Basal Promoter (AID 2282964); details: HepG2 Attagene CIS-factorial TA basal promoter reporter; actives raise or lower the signal
Method in brief: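 Transfected HepG2, 24 h compound exposure; RNA → RT-PCR → FAM primer extension → HpaI cut → CE fluorescence. Gain/loss-of-signal fitted against DMSO negative control. Background-control readout.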

Measured: AC50

Nuclear respiratory factor 1 (Homo sapiens), sequence (Q16656 whole entry, looked up): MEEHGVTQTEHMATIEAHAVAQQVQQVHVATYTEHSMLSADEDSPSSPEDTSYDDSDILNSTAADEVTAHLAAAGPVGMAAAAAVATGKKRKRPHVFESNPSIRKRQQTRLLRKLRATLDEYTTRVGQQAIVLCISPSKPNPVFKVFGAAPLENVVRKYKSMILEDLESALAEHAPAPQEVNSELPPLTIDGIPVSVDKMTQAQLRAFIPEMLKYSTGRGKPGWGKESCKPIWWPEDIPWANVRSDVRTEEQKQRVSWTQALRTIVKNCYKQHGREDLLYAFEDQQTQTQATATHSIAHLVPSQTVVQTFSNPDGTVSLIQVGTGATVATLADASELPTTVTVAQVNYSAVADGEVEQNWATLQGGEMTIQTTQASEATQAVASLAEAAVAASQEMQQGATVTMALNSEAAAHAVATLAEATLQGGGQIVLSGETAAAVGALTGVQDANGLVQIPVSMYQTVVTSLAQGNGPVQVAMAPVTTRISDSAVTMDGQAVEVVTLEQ
Transcription factor E2F1 (Homo sapiens), sequence (Q01094 whole entry, looked up): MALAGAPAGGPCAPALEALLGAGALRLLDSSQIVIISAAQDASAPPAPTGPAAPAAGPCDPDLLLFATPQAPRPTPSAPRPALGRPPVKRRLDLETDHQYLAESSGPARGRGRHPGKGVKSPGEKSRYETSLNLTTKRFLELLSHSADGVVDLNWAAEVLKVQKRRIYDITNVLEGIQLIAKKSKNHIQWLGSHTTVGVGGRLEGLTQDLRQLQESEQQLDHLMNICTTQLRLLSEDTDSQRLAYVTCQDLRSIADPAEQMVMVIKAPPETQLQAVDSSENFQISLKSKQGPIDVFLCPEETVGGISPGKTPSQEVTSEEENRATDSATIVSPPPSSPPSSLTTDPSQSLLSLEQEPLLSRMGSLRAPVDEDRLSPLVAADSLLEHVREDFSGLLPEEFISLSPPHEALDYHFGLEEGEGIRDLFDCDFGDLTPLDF
Transcriptional activator Myb (Homo sapiens), sequence (P10242 whole entry, looked up): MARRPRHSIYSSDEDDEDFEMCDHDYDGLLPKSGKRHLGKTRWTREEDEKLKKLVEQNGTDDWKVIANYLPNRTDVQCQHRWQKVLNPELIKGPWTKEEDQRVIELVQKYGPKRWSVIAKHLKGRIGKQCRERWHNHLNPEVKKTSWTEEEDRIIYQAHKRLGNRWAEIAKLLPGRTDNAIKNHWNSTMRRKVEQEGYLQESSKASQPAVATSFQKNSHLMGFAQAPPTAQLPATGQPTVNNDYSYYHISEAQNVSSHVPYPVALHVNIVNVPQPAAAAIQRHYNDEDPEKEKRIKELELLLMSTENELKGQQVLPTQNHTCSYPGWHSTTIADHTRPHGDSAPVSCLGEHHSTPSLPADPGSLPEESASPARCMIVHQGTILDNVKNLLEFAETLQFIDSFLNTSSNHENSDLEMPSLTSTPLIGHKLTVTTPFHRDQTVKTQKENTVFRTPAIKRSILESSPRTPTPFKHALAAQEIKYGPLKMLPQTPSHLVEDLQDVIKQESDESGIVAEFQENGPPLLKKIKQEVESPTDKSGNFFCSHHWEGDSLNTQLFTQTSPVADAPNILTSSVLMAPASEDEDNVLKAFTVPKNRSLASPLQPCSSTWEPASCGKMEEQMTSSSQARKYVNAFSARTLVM
Peroxisome proliferator-activated receptor gamma (Homo sapiens), sequence (P37231 whole entry, looked up, the tested form may be a part): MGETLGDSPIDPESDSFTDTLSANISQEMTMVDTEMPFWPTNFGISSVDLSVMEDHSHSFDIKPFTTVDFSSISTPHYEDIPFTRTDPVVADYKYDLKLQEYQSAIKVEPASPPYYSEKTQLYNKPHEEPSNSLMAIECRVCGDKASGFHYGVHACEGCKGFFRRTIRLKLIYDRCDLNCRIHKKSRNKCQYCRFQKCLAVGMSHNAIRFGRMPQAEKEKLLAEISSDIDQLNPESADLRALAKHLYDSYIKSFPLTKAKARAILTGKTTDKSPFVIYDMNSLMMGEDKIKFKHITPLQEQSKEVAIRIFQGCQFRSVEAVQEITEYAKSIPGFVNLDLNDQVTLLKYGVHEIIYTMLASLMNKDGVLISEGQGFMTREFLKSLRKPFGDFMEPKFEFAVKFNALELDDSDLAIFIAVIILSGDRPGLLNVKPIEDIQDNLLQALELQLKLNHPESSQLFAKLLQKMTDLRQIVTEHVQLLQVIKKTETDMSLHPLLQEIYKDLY
Heat shock factor protein 1 (Homo sapiens), sequence (Q00613 whole entry, looked up, the tested form may be a part): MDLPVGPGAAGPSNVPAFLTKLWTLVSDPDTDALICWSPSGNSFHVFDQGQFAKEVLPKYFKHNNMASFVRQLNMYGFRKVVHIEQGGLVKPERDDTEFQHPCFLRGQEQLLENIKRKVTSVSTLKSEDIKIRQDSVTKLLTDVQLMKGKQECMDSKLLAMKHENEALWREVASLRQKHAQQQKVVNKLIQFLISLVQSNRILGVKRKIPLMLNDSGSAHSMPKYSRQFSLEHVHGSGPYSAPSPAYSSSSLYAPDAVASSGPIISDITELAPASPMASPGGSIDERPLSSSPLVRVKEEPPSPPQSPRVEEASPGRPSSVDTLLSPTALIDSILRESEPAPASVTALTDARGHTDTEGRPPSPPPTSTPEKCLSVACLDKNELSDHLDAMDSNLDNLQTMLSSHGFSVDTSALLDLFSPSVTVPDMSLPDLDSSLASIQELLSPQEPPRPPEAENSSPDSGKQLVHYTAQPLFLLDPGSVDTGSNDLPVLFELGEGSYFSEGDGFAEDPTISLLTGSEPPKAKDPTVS
Cellular tumor antigen p53 (Homo sapiens), sequence (P04637 whole entry, looked up): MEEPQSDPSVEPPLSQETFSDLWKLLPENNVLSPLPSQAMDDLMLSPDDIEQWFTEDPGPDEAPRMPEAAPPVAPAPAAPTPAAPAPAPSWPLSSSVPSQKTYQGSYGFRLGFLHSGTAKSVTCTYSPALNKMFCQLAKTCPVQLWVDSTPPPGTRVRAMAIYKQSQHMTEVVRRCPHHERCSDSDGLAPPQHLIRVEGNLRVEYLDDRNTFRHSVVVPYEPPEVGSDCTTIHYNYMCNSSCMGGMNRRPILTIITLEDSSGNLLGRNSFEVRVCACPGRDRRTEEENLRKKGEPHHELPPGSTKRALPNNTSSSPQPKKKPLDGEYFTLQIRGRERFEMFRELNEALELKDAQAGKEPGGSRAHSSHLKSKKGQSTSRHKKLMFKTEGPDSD
Hypoxia-inducible factor 1-alpha (Homo sapiens), sequence (Q16665 whole entry, looked up): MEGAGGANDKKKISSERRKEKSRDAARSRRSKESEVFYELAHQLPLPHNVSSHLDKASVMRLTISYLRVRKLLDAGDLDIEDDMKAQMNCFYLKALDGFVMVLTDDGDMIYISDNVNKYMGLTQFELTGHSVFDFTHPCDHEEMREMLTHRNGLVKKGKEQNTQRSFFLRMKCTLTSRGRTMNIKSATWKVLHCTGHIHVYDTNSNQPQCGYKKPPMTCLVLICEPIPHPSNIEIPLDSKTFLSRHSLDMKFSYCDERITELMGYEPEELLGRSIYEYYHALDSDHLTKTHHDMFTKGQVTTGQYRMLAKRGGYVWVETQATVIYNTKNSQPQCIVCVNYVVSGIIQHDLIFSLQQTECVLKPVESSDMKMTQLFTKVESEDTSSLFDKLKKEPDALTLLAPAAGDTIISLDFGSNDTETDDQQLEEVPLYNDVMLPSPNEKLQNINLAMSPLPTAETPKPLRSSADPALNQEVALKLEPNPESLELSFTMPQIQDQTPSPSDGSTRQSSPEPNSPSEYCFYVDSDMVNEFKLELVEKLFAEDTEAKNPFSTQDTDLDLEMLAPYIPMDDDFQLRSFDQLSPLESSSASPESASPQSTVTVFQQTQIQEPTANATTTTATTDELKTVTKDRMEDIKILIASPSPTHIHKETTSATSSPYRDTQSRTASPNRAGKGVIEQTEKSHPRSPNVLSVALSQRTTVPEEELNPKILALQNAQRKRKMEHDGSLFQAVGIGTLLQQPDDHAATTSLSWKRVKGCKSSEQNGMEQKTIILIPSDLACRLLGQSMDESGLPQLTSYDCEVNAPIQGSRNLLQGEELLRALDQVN
Paired box protein Pax-6 (Homo sapiens), sequence (P26367 whole entry, looked up): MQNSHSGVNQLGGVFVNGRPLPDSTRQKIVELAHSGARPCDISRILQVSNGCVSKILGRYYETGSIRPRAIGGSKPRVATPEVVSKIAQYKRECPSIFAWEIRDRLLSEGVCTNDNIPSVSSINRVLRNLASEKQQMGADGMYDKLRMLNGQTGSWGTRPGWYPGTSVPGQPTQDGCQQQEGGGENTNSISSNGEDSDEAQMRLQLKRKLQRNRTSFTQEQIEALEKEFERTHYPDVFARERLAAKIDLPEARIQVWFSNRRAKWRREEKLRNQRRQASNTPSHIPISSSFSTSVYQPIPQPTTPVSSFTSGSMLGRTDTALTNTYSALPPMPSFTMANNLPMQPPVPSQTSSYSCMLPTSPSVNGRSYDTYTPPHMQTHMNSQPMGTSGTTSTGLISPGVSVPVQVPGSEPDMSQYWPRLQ

CCc1cccc(C)c1N(C(=O)CCl)[C@@H](C)COC
active: [8] 2.13 µM | [14] 7.39 µM | [17] 27 µM
not listed: [18] | [19] | [20]
inactive: all other assays above

CCCCOC(=O)CCC(=O)OCCCC
not listed: [2] | [5] | [8] | [13] | [17] | [20]
inactive: all other assays above

Cc1cc(C)c(C2=C(OC(=O)CC(C)(C)C)C3(CCCC3)OC2=O)c(C)c1
active: [1] 127 µM | [4] 170 µM | [5] 104 µM | [12] 145 µM | [14] 160 µM | [17] 4.68 µM
not listed: [2] | [8] | [15] | [16] | [18]
inactive: all other assays above

Cl/C=C\CCl
not listed: [18] | [20]
inactive: all other assays above

CCCC=NO
not listed: [1] | [13] | [20]
inactive: all other assays above

CCOP(=O)(OCC)OCC
not listed: [1] | [7] | [13]
inactive: all other assays above

O=S(=O)(O)O
not listed: [8] | [9] | [13] | [16] | [17] | [18] | [19] | [20]
inactive: all other assays above

CN(C)CCC#N
inactive: all assays above

C=C(Cl)CCl
not listed: [2] | [15] | [18]
inactive: all other assays above

C[C@]12CCC(=O)C(O)=C1CC[C@@H]1[C@@H]2CC[C@]2(C)C(=O)CC[C@@H]12
active: [14] 13.8 µM
not listed: [9] | [18]
inactive: all other assays above

ClCC(Cl)Cl
not listed: [2] | [9]
inactive: all other assays above

COC(=O)c1ccccc1S(=O)(=O)NC(=O)Nc1nc(C)cc(C)n1
not listed: [2] | [4] | [16] | [19] | [20]
inactive: all other assays above

Nc1ccccc1C(=O)OCCc1ccccc1
active: [3] 31.9 µM | [19] 20.8 µM | [6] 33.4 µM | [8] 22.3 µM | [14] 13.1 µM | [17] 24.9 µM
inactive: all other assays above

Cc1ccc(N(SC(F)(Cl)Cl)S(=O)(=O)N(C)C)cc1
active: [3] 11.1 µM | [4] 16.5 µM | [5] 17.9 µM | [8] 14.4 µM | [12] 17.3 µM | [14] 13.9 µM | [15] 17.7 µM
not listed: [7] | [18] | [19]
inactive: all other assays above

CCOP(O)OCC
not listed: [16]
inactive: all other assays above

CCC(C)(C)O
not listed: [13] | [15] | [16] | [17] | [20]
inactive: all other assays above

Reference: PubChem BioAssay (EPA / NIEHS)
